Screening data: PubChem BioAssay, several laboratories
Most compounds without a hit are left out; they make up all but 4% or so of the library.
Arbovirus anti: arbovirus infection inhibition; inhibition, % at 10 µM; AID 1251; 0.37% of 200,000 active; arbovirus infection cell-based antiviral screen; in the data active = inhibition above about 30%
Measles CPE: protection of cells from measles virus; AID 841; Measles virus-infected cells, CPE protection, absorbance; protection (pct of control), % at 4 µM; 1.5% of 140,000 active; in the data active = protection mostly above about 24%, no sharp cut-off; inactive = mostly below about 26%
ROMK mod: modulators of human ROMK potassium channel | P48048 | Tet-inducible ROMK, thallium flux fluorescence; actives lie on both sides | B-score at 10 µM | 2% of 130,000 active;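 active = signal ratio slope over the read window, or its plate-corrected B-score, at least 3 SD from the plate mean, either direction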;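 note: B-score of the F/F0 ratio slope over 7 to 12 s after thallium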
Target sequence (P48048 whole entry, looked up): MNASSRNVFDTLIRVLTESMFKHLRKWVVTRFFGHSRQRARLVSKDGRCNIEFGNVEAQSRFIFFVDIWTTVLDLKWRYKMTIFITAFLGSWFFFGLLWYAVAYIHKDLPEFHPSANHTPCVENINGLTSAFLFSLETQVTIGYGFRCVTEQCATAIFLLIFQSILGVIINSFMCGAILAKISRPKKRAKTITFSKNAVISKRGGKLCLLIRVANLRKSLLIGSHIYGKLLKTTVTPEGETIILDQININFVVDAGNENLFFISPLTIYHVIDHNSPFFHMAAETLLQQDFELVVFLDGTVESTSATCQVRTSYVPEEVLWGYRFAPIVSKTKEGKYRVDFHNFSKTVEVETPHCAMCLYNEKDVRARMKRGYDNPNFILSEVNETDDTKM
KCC2 mod: modulates chloride dependent transport by human KCC2. Q9H2X9. 2.2% of 190,000 active. AID 1456. B-score of Tl+ flux slope (higher = more flux/activation; lower = inhibition) at 10 µM. KCC2 cells, thallium flux FluoZin-2 fluorescence;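 active = thallium flux slope and its plate-corrected score both differing from the plate sample mean at a set confidence after two filtering rounds, in either direction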;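 note: slope of fluorescence scaled to starting intensity during 10 to 20 s after thallium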
HSV replic up: HSV replication enhancement. maximum fold increase. 0.005% of 220,000 active. HSV replication augmentation in cells, fold increase; in the data active = maximum fold increase above about 1.5; inconclusive = no clear call, values can overlap the other calls; tested in PC3 cells
ROMK retest: retested hit modulating human ROMK potassium channel. shares compounds with ROMK mod. ROMK thallium flux, fluorescence ratio; hits give low values. normalized thallium flux (F/F0 slope) at 10 µM. 54% of 3,000 active;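 active = Flux at 10 µM at least 3 SD below or above vehicle control mean in one or both replicates; inconclusive = no clear call, values can overlap the other calls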
An asterisk follows results filed as active; i = inactive; ? = inconclusive; . = not tested or not shown.

SMILES	Arbovirus anti	Measles CPE	ROMK mod	KCC2 mod	HSV replic up	ROMK retest
O=c1[nH]c(C2CCCCC2)nc2ccccc12	1.2	12.4	-0.646	0.466	i	.
CCCC(=O)Nc1sc2c(c1C(=O)OC)C(C(=O)OC)CC2 (stereo unspecified)	-1.6	6.6	.	0.853	i	.
COc1cccc(-n2c(SCc3ccccn3)nc3c(c2=O)SCC3)c1	5.9	.	1.14*	-1.5	i	0.0849
Cc1onc(-c2ccccc2)c1NC(=O)N(CCC#N)Cc1ccccc1	.	.	.	-0.395	i	.
OCCC1CN(Cc2cn[nH]c2C2CCCCC2)CCN1C1CCCCC1 (stereo unspecified)	2.2	.	-0.756	0.39	i	.
CCc1cccc(CC)c1NC(=O)CN1C2CCCC1CC(NC(=O)Nc1cccc(OC)c1)C2 (stereo unspecified)	-13.1	.	-3.96*	0.459	i	?
Cc1cc(C(=O)N2CCC(C(=O)O)CC2)c(C)o1	.	.	.	-0.000376	i	.
O=C(CC(c1ccccc1)c1ccccc1)Nc1ccncc1	.	.	.	0.19	i	0.0788
Cc1ccc(CNC(=O)Cc2ccc(-n3c(=O)[nH]c4ccsc4c3=O)cc2)cc1	-6.2	5.9	2.08	-0.203	i	0.0953
N#CCCn1cc(C=O)c(-c2cccs2)n1	-1.5	.	-0.243	0.105	i	.
Cc1onc(-c2c(F)cccc2Cl)c1C(=O)OCC(=O)NC1CC1	15.0	.	0.0104	-0.213	i	.
COc1ccc(OC)c(/C=c2\sc3nc(-c4cccs4)nn3c2=O)c1	0.5	1.3	.	.	i	0.0622*
COc1ccc(Cl)cc1NC(=O)CN(C)CC(=O)Nc1ccccc1N1CCOCC1	-2.8	.	5.09*	0.686	i	?
CCN(CC)c1ccc(/C=C2\CCC(/C=N/NC(=O)c3ccc(=O)n(C)c3)=C2N2CCOCC2)cc1	-7.9	8.6	.	-1.58	?	0.0534*
OCC1(Cc2ccccc2)CCN(C2CCN(c3ccc(F)c(F)c3)CC2)CC1	-10.1	.	.	0.33	i	.
CC1CCN(CCCNC(=O)c2ccc3c(=O)n(Cc4ccc(Cl)cc4)c(=S)[nH]c3c2)CC1	-36.8	.	-2.67*	1.25	i	0.061*
O=c1c2ccccc2nc(/C=C/c2ccc([N+](=O)[O-])o2)n1CCCO	-39.0	7.3	-3.06*	.	i	0.0523*
C=C(C)CN(CC)C(=O)CCc1nnc(CCc2c[nH]c3ccccc23)o1	-1.6	.	1.43	-2.05	i	.
COCCn1c(SCC(=O)N2CCCc3ccccc32)nc2ccccc2c1=O	1.9	1.5	-2.69*	.	i	0.0634*
COc1ccc(C(=O)C(CCC(CNC(C)(C)C)C(=O)c2ccc(OC)cc2)CNC(C)(C)C)cc1 (stereo unspecified)	-32.6	11.6	.	0.142	i	0.066*
Cc1cc(C(C)(C)C)oc1C(=O)N(CC(=O)NC1CCCC1)Cc1ccccc1Cl	-33.7	15.3	.	.	i	0.0537*
Clc1ccc2nc(N3CCCCC3)[nH]c2c1	-2.3	15.8	0.012	-0.254	i	.
CN(C)CCn1c(N)nc2ccccc21	.	.	.	0.307	i	.
COc1cc(/C=C(/C(=O)c2cccs2)c2nc3ccccc3[nH]2)ccc1O	-31.6	6.2	.	-1.31	i	0.0553*
COC(=O)c1ccc(NC(=O)C2CC(=O)OC2c2ccccc2)cc1 (stereo unspecified)	.	.	.	1.32	i	0.0721
SMILES	Arbovirus anti	Measles CPE	ROMK mod	KCC2 mod	HSV replic up	ROMK retest
COc1ccc(CC(=O)NNS(=O)(=O)c2ccc(F)cc2)cc1OC	-2.1	.	1.16	0.167	i	.
CCOC(=O)Cn1cc(/C=N/NC(=O)c2cc3ccccc3o2)c2ccccc21	.	.	.	0.0515	i	0.0752
CSc1c2c(nc3ncnn13)CCC2	1.9	4.3	0.402	0.888	i	.
COc1ccc(C(C)=O)cc1CN1C(=O)NC2(CCCCC2)C1=O	2.4	4.8	1.99*	1.2	i	0.0817
C#CCOCCOCCOCCNc1nc(N2CCN(C(=O)[C@H]([C@@H](C)CC)n3cc([C@@H](N)Cc4ccc(O)cc4)nn3)CC2)nc(N2CCN(C(=O)[C@H](CCCCN)n3cc([C@@H](N)CC(C)C)nn3)CC2)n1	-1.7	.	.	0.669	.	.
O=c1[nH]cnc(O)c1C(c1ccc2c(c1)OCO2)c1c(O)nc[nH]c1=O	5.1	.	-0.0849	-0.0181	i	.
Cc1onc(-c2ccc(Cl)cc2Cl)c1-c1csc(N/N=C/c2ccccc2)n1	.	.	.	1.15	i	.
CC1(C)CC(N=Cc2c(O)n(Cc3ccc4c(c3)OCO4)c(=O)c3ccccc23)CC(C)(C)N1	-25.6	.	-0.525	-0.0415	i	.
O=C(O)Cc1ccc(N=Cc2c(O)ccc3ccccc23)cc1	-4.9	7.0	.	-3.36	i	0.0809
CCCCCCCCOC(=O)c1c(CSC(=N)N)n(C)c2cc(Br)c(OC(C)=O)cc12	.	.	.	1.66	i	?
COc1ncnc2c1NC1=C(S2)C(=NCCC(=O)O)CC(C)(C)C1	1.4	13.4	.	0.0218	i	0.0496*
Nc1cc(C(F)(F)F)ccc1-n1cccc1	-0.3	.	.	-0.669	i	.
CN(Cc1ccccc1)C(=O)c1ccccc1Br	6.4	5.7	-2.83*	.	i	0.0662*
Cc1ccccc1C(=O)Nc1ccc(-c2nnc(SC(C)C(=O)O)n2C)cc1 (stereo unspecified)	.	.	.	-0.423	i	0.0789
N#Cc1cc(C(=O)c2cc(F)ccc2O)cn(-c2nccs2)c1=O	-16.3	5.8	-4.96*	i	?	0.0304*
CC(C)c1ccc(NC(=O)c2ccc(NS(C)(=O)=O)cc2)cc1	-22.9	.	0.273	-1.68	i	.
CN1CCN(NC(=S)Nc2ccc(Oc3ccccc3)cc2)CC1	-0.3	.	0.0562	-1.33	i	.
Cc1nonc1CN(C)C(=O)c1ccc(OC2CCN(C(=O)c3cccnc3)CC2)cc1	2.2	.	0.394	0.187	i	.
CCCCCCC(=O)N/N=C/Cc1ccccc1	-3.5	2.7	.	0.808	i	.
O=[N+]([O-])c1ccc(OCc2nnc(-c3ccccc3)o2)cc1	5.0	.	0.117	2.11	i	.
COc1ccc(-c2n(CC(=O)OC3CC(C)CCC3C(C)C)c3ccccc3[n+]2C)cc1 (stereo unspecified)	-30.6	.	-1.8*	-0.408	i	0.0379*
c1coc(CNc2ncnc3c2oc2ccccc23)c1	1.2	5.9	-3.54*	.	i	0.0614*
Cc1ccc(C#CC[N+]2(CC#Cc3ccc(C)cc3)CCCCC2)cc1	-5.1	14.9	-5.15*	-0.478	i	0.056*
C=CCN(CC=C)S(=O)(=O)c1ccc(NC(=S)NC(=O)c2ccc(-c3ccccc3)cc2)cc1	-4.5	12.9	.	0.285	i	.
S=C1NC2(CCCCC2)Nc2ccccc21	1.3	.	-0.881	0.354	i	.
CC(C)N1CCN(Cc2ccccc2-c2ccco2)CC1CCO (stereo unspecified)	-2.4	.	-0.573	0.259	i	.
O=C(CS(=O)(=O)c1ccccc1)Nc1ccc(Br)cn1	1.6	19.8	-0.591	0.195	i	.
NC(=O)c1c(NC(=O)CSc2nnc(Cc3ccccc3)n2Cc2ccco2)sc2c1CCC2	-4.0	7.9	-3.73*	.	i	0.0528*
